In ChEMBL document CHEMBL1961873, “Compounds: GSK PKIS; Assays: Nanosyn kinase panel” (2012):

What was measured:
[1] = biological target: T1, Tyrosine-protein kinase receptor TYRO3 (Homo sapiens) (UniProt Q06418); details: at 1 µM
T1 sequence (whole entry): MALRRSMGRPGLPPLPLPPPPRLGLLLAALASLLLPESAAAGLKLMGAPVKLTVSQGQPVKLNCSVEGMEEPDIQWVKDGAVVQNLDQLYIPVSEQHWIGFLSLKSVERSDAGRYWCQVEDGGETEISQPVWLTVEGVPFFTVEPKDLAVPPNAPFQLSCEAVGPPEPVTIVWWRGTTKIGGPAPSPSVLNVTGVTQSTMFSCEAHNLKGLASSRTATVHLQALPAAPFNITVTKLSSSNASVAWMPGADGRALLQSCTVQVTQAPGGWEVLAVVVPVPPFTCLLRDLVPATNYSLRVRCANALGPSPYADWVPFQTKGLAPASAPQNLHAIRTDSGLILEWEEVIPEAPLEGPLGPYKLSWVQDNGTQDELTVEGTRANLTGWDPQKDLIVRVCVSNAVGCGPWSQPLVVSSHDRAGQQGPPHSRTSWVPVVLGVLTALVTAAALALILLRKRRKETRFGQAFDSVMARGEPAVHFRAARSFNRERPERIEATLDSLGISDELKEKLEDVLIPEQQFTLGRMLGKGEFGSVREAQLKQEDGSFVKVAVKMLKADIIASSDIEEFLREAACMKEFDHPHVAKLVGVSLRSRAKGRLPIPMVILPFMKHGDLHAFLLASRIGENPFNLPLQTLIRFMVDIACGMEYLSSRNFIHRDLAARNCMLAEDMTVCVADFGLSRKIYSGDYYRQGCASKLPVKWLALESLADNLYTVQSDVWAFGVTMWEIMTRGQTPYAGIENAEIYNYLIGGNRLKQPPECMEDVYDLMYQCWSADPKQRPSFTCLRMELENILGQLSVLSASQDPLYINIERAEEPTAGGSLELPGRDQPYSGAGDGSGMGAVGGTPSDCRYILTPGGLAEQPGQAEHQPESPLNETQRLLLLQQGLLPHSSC

[2] = biological target: Tyrosine-protein kinase Yes (Homo sapiens) (UniProt P07947); details: at 0.1 µM
Sequence of Tyrosine-protein kinase Yes (Homo sapiens) (P07947 2-543 limits assumed): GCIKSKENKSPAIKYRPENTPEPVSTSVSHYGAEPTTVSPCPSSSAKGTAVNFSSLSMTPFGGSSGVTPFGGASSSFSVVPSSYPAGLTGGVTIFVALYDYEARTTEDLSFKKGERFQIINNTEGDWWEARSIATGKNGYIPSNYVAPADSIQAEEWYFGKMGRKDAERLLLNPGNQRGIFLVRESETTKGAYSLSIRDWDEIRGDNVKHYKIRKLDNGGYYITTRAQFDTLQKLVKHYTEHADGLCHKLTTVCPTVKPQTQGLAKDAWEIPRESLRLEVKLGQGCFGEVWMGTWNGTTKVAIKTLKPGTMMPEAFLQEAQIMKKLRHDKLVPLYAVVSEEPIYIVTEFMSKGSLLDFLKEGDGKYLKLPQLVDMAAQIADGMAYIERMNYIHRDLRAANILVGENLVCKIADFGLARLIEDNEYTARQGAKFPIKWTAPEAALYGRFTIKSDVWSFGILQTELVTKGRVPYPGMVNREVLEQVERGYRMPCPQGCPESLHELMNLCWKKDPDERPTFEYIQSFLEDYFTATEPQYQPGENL

[3] = biological target: Tyrosine-protein kinase Yes (Homo sapiens) (UniProt P07947); details: at 1 µM
[4] = biological target: T2, Tyrosine-protein kinase ZAP-70 (Homo sapiens) (UniProt P43403); details: at 0.1 µM
T2 sequence (whole entry): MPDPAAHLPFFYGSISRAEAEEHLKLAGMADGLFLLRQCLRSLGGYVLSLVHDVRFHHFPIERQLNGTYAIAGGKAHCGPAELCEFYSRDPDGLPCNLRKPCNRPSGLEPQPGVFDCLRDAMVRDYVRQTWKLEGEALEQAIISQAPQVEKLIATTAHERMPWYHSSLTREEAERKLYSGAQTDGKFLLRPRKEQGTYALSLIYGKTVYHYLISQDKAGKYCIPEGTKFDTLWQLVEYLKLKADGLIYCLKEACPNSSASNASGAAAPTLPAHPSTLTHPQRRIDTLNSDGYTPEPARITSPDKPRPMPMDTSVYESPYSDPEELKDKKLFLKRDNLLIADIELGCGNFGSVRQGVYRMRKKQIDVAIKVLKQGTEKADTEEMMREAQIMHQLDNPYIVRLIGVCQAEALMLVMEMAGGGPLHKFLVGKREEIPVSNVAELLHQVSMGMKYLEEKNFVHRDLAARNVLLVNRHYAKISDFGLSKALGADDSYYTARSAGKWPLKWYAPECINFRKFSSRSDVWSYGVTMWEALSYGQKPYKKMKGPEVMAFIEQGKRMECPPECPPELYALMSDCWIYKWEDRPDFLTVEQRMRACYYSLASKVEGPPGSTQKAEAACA

[5] = biological target: T2, Tyrosine-protein kinase ZAP-70 (Homo sapiens); details: at 1 µM
[6] = biological target: Serine/threonine-protein kinase B-raf (Homo sapiens) (UniProt P15056); details: at 0.1 µM
Sequence of Serine/threonine-protein kinase B-raf (Homo sapiens) (P15056 whole entry): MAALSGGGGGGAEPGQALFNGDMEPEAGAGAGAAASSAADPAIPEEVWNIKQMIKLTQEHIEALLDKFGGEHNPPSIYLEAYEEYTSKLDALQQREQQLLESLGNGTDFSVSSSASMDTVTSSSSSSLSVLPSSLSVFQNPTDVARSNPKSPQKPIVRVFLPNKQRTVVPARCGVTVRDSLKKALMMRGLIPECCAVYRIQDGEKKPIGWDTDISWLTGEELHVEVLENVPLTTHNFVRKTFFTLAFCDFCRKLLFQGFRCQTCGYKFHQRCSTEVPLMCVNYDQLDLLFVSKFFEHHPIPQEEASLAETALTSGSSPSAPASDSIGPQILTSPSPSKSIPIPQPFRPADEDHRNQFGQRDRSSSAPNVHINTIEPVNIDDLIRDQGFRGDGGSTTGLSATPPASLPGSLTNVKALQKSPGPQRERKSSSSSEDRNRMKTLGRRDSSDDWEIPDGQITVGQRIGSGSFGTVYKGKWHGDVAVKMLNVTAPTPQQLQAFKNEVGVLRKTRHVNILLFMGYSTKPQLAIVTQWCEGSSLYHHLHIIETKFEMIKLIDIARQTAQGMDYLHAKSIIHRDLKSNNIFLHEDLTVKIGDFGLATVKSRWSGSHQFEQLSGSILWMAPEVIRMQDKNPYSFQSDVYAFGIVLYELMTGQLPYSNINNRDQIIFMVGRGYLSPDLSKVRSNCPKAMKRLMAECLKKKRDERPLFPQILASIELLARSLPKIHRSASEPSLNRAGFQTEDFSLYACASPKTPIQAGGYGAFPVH

[7] = biological target: Serine/threonine-protein kinase B-raf (Homo sapiens) (UniProt P15056); details: at 1 µM
[8] = system: Serine/threonine-protein kinase B-raf (Homo sapiens), P15056 [V600E]; details: at 0.1 µM
Sequence of Serine/threonine-protein kinase B-raf (Homo sapiens), P15056 [V600E] (P15056 whole entry V600E): as the sequence (P15056 whole entry) above, with V600E counted along it

[9] = system: Serine/threonine-protein kinase B-raf (Homo sapiens), P15056 [V600E]; details: at 1 µM
[10] = biological target: RAF proto-oncogene serine/threonine-protein kinase (Homo sapiens) (UniProt P04049); details: at 0.1 µM
Sequence of RAF proto-oncogene serine/threonine-protein kinase (Homo sapiens) (P04049 whole entry): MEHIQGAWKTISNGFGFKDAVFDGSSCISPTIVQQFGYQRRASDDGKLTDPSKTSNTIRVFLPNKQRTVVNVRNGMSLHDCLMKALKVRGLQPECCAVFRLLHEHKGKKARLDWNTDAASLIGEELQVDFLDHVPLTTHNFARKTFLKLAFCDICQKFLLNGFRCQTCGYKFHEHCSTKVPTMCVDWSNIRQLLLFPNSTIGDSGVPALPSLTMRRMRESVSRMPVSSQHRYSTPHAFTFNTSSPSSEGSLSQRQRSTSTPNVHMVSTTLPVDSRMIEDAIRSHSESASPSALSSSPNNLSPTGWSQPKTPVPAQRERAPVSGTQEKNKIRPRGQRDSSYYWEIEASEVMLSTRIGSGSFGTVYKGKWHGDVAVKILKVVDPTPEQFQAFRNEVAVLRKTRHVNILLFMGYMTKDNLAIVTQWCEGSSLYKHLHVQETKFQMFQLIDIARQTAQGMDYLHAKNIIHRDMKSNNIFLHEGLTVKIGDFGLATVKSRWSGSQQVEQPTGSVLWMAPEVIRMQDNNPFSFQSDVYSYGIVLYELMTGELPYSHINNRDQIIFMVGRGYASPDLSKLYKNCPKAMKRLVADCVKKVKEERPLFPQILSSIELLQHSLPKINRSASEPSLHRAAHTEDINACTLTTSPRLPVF

[11] = biological target: RAF proto-oncogene serine/threonine-protein kinase (Homo sapiens) (UniProt P04049); details: at 1 µM
[12] = biological target: T3, Interleukin-1 receptor-associated kinase 4 (Homo sapiens) (UniProt Q9NWZ3); details: at 0.1 µM
T3 sequence (whole entry): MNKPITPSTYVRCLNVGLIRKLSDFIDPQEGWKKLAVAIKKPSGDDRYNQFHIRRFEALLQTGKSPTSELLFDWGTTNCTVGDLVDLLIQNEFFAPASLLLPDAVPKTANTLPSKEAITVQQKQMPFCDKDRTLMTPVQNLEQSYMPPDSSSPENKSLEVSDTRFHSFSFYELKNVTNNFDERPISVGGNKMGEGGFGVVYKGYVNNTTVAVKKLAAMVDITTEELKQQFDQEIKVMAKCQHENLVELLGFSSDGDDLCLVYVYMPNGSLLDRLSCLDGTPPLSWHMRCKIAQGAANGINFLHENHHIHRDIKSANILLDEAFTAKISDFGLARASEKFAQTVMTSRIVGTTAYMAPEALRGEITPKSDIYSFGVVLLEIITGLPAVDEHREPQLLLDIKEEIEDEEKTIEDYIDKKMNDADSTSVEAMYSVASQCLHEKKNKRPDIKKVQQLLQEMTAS

[13] = biological target: T3, Interleukin-1 receptor-associated kinase 4 (Homo sapiens); details: at 1 µM
[14] = biological target: Leucine-rich repeat serine/threonine-protein kinase 2 (Homo sapiens) (UniProt Q5S007); details: at 0.1 µM
Sequence of Leucine-rich repeat serine/threonine-protein kinase 2 (Homo sapiens) (Q5S007 whole entry): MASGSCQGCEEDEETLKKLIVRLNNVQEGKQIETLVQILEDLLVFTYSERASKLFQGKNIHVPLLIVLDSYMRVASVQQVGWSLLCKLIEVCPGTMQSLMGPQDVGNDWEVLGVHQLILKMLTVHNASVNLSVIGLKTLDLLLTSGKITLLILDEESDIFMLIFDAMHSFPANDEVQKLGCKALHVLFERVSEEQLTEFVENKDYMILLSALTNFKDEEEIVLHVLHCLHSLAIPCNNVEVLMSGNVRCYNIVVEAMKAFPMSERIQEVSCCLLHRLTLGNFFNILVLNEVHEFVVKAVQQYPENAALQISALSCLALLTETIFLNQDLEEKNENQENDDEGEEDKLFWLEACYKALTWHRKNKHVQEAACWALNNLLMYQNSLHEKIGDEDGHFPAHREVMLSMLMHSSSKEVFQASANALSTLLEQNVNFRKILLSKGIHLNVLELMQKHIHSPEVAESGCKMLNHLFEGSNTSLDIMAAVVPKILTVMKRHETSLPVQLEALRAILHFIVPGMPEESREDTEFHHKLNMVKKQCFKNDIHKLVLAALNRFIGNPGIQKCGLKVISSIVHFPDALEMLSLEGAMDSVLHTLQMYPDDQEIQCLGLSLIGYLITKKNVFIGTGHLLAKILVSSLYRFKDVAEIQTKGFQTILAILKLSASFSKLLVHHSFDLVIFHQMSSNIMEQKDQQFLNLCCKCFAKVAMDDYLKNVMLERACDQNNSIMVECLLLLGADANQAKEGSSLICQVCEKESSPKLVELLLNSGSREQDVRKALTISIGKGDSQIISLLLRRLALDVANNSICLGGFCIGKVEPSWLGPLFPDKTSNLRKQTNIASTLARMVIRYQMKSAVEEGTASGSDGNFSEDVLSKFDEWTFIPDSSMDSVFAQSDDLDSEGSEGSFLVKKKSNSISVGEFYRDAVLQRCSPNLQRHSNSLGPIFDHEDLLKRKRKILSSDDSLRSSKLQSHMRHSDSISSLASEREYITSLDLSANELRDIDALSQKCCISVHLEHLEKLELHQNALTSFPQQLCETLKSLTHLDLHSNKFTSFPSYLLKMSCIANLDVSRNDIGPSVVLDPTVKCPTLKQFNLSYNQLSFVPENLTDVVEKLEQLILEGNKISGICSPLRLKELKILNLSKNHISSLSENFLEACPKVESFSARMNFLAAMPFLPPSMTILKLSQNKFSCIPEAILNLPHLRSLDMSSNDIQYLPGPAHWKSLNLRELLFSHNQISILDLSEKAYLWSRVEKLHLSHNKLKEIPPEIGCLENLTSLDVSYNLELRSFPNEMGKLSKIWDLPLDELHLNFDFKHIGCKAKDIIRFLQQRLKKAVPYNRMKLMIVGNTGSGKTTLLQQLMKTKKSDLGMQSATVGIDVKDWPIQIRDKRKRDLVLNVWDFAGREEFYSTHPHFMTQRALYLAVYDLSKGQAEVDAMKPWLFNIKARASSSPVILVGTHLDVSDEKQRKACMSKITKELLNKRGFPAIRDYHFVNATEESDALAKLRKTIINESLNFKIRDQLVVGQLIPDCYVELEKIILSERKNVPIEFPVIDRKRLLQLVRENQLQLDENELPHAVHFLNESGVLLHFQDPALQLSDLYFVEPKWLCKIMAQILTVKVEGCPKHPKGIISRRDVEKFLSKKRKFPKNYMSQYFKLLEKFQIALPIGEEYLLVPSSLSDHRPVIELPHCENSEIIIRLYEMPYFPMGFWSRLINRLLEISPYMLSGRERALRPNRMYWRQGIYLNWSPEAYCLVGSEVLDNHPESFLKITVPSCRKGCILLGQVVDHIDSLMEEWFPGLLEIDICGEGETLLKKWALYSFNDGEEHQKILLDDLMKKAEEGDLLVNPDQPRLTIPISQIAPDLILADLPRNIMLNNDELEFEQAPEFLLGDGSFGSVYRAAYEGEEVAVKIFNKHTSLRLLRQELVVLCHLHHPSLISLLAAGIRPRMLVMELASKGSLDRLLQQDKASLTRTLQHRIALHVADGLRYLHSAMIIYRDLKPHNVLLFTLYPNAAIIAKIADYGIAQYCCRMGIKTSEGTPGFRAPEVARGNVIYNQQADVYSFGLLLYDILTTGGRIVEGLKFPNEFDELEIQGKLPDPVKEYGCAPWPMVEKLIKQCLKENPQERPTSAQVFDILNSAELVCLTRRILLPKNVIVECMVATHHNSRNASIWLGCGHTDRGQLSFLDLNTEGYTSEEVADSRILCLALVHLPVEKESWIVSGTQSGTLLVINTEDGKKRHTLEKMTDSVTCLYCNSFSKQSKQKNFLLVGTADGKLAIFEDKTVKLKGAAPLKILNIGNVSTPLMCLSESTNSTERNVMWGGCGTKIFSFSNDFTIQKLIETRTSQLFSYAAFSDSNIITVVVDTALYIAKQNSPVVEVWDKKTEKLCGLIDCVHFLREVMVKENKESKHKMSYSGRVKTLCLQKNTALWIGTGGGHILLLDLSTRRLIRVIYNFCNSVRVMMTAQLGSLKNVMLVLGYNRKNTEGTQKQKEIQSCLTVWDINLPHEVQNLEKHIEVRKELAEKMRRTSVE

[15] = biological target: Leucine-rich repeat serine/threonine-protein kinase 2 (Homo sapiens) (UniProt Q5S007); details: at 1 µM
[16] = system: Leucine-rich repeat serine/threonine-protein kinase 2 (Homo sapiens), Q5S007 [G2019S]; details: at 0.1 µM
Sequence of Leucine-rich repeat serine/threonine-protein kinase 2 (Homo sapiens), Q5S007 [G2019S] (Q5S007 whole entry G2019S): as the sequence (Q5S007 whole entry) above, with G2019S counted along it

[17] = system: Leucine-rich repeat serine/threonine-protein kinase 2 (Homo sapiens), Q5S007 [G2019S]; details: at 1 µM

| Structure (SMILES) | inhibition [1] | inhibition [2] | inhibition [3] | inhibition [4] | inhibition [5] | inhibition [6] | inhibition [7] | inhibition [8] | inhibition [9] | inhibition [10] | inhibition [11] | inhibition [12] | inhibition [13] | inhibition [14] | inhibition [15] | inhibition [16] | inhibition [17] |
| --- | --- | --- | --- | --- | --- | --- | --- | --- | --- | --- | --- | --- | --- | --- | --- | --- | --- |
| NS(=O)(=O)c1ccc(N/N=C2\C(=O)Nc3ccc(C(=O)NCCCn4ccnc4)cc32)cc1 | 9.93% | 5.35% | 24.1% | 0.31% | 8.11% | 10.7% | 38.4% | 11.3% | 38.9% | 5.92% | 17.5% | 3.89% | 1.67% | 7.05% | 18.7% | 11.1% | 38.8% |
| CN1CCN(CCCNc2nc3ccc(Oc4ccc(NC(=O)Nc5cc(C(F)(F)F)ccc5F)cc4)cc3[nH]2)CC1 | 19.1% | -0.61% | -1.74% | -0.98% | 2.82% | 2.28% | 13.7% | 2.94% | 16.6% | 2.41% | -5.93% | -3.98% | 1.11% | 0.2% | 9.72% | 0.21% | 4.43% |
| COc1cc2ncn(-c3cc(OCc4cccs4)c(C(N)=O)s3)c2cc1OC | 8.04% | 4.84% | 21.2% | -0.46% | 3.04% | 1.7% | 0.38% | 2.45% | 0.77% | 1.73% | 6.17% | -3.1% | 1.66% | 2.29% | 9.04% | 15.9% | 54% |
| O=C(Nc1n[nH]c2cc(-c3ccccc3)ccc12)C1CC1 | 16.1% | 1.86% | 5.44% | 4.16% | 1.7% | 7.16% | 6.29% | 6.47% | 6.53% | -0.71% | 1.41% | 2.36% | 2.04% | 2.57% | 6.05% | 3.85% | 7.95% |
| COc1cccc(-n2cnc3c(N/N=C/c4ccncc4)ncnc32)c1 | 4.59% | 7.55% | 36.4% | -2.42% | -3.33% | -0.31% | -1.09% | -0.89% | -0.68% | -3.41% | -4.3% | -2.35% | 0.01% | -1.76% | 7.17% | 0.11% | 18.1% |
| CCS(=O)(=O)c1ccc(OC)c(Nc2ncc(-c3cccc(-c4ccccc4F)c3)o2)c1 | 19.6% | 25.7% | 73% | 1.06% | -0.05% | 1.09% | 1.46% | 0.74% | 1.89% | -0.07% | -8.29% | 1.45% | 0.38% | 1.95% | 11.6% | 4.86% | 19.5% |
| C[C@@H](Oc1cc(-n2cnc3ccc(OCC4CCN(C)CC4)cc32)sc1C(N)=O)c1ccccc1Cl | 6.74% | 2.66% | 15.5% | 4.61% | 6.88% | 8.65% | 10.6% | 6.37% | 5.47% | 3.88% | 8.07% | 2.66% | 6.25% | 8.16% | 17.3% | 11.1% | 33.5% |
